# Measurements reported in PubChem BioAssay (NCATS).
# Results filed as inconclusive are left out. Some of the results follow. A call without a number means that no potency is given here. Calls of active or inactive are those of the source. Calls come from the whole dose curve; as a rule, active = well fitted curve in the direction sought with a large enough effect; inconclusive = small, poorly fitted or top-dose-only effect, or another doubt; inactive = no such curve, though single readings can be large; an effect the other way counts as inactive or inconclusive.
# Columns and labels:
# [1] = biological target: Endonuclease 4 (Escherichia coli (strain K12)) (UniProt P0A6C1); assay: Counterscreen for APE1 Inhibitors: qHTS Validation Assay for Inhibitors of Endonuclease IV (AID 1708)
# Procedure, shortened: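 E. coli EndoIV at 2 nM final, preincubated 15 min at room temperature with compound, then 50 nM TAMRA/BHQ-2 THF abasic-site duplex added. Buffer: 50 mM Tris-HCl pH 7.5, 50 mM NaCl, 2 mM MgCl2, 1 mM DTT, 0.01% Tween-20. Kinetic fluorescence increase, third minus first read.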
# [2] = qHTS for differential inhibitors of proliferation of Plasmodium falciparum line 3D7 (AID 1876); note: potency is the fitted concentration of half-maximal effect; conditions: P. falciparum 3D7 proliferation inhibition
# [3] = qHTS for differential inhibitors of proliferation of Plasmodium falciparum line Dd2 (AID 1882);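 note: series mostly up to about 29 µM; compound exposure of 72 h on infected erythrocytes; nearly all actives have a fitted effect of over 65% in size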
# Excerpt: NIH Molecular Libraries Probe Production Network [MLPCN]
# NIH National Institute of Allergy and Infectious Diseases [NIAID]
# NIH Chemical Genomics Center [NCGC]
# Assay Provider: Xinzhuan Su, NIAID
# Plasmodium falciparum is a virulent malarial parasite that kills 1-2 million people worldwide each year. Transmitted by mosquitoes, the sporozoite form of the parasite enters the blood stream to infect hepatocytes, where they become merozoites that infect red blood cells (erythrocytes). Within erythrocytes, merozoites begin a […] cycle of growth and division, after which the parasite is released to infect new red blood cells. Gametocytes, which form within erythrocytes as well, circulate in the bloodstream and are ingested by the mosquito, thereby completing the life cycle. […] Because mature erythrocytes lack DNA, only Plasmodium-derived DNA is detected. […]
# The SYBR Green viability assay was adapted from a method described previously (Plouffe et al., 2008). […] The following morning, fluorescence intensity at 485(14) nm excitation and 535(25) nm emission wavelengths was measured on an EnVision (Perkin Elmer) plate reader. Plate reads were normalized relative to the control inhibitor (0.29 uM artemisinin) and vehicle (DMSO) wells present on each plate and then corrected by an algorithm using vehicle-only control plates at the beginning and end of the compound plate stack. […]
# [4] = qHTS for differential inhibitors of proliferation of Plasmodium falciparum line W2 (AID 1883); conditions: Plasmodium falciparum W2 proliferation inhibition;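 note: potency is the fitted concentration of half-maximal effect; parasites grown with compound for 72 h before lysis and staining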
# [5] = biological target: Ferritin light chain (Equus caballus) (UniProt P02791); assay: qHTS Validation Assay for Identification of Novel General Anesthetics (AID 2323); note: series mostly up to about 77 µM
# Chain of Ferritin light chain (Equus caballus) (P02791 2-175 limits assumed): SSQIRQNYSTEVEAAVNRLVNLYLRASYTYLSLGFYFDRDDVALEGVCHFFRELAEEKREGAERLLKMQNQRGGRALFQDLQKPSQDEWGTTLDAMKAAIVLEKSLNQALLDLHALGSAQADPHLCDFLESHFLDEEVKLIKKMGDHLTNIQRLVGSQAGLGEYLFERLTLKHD
# Procedure, shortened: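 10 uM horse-spleen apoferritin + 1-AMA (50% saturated, PBS); cpd pin-transferred, 10 min RT. Ex 380/Em 535 nm endpoint. Activity normalized between free 1-AMA and 1-AMA/apoferritin; 4-parameter Hill fit of concentration-response.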
# [6] = biological target: ATP-dependent DNA helicase Q1 (Homo sapiens) (UniProt P46063); assay: qHTS Validation Assay for Inhibitors of RecQ-Like Dna Helicase 1 (RECQ1) (AID 2353)
# Chain of ATP-dependent DNA helicase Q1 (Homo sapiens) (P46063 whole entry, looked up): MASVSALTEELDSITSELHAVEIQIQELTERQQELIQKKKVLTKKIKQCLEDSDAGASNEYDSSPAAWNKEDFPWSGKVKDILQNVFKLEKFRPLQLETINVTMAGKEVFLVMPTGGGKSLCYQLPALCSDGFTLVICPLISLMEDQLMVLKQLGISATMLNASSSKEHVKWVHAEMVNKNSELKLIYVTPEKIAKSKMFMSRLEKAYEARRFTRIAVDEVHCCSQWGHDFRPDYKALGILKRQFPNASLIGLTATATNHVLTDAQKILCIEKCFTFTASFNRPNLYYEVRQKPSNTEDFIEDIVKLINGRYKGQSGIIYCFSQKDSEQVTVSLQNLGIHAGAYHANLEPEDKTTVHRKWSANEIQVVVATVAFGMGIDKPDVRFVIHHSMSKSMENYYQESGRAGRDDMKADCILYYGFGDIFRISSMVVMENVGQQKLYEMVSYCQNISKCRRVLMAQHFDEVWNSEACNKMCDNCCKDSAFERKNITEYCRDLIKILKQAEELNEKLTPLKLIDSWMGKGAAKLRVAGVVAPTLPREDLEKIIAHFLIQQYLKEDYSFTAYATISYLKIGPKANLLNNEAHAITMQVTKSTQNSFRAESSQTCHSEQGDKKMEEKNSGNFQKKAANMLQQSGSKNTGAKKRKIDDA
# Procedure, shortened: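 50 nM RECQ1T1 preincubated 15 min with compound in Tris pH 8.0 buffer with MgCl2, DTT, Tween-20 and 2.5 ug/ml poly(dI-dC); started with 200 nM TAMRA/BHQ-2 forked duplex and 2 mM ATP. Unwinding read as fluorescence (525/598 nm), two reads 2 h apart.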
# [7] = biological target: RecQ-like DNA helicase BLM (Homo sapiens) (UniProt P54132); assay: qHTS Validation Assay for Inhibitors of Bloom's syndrome helicase (BLM) (AID 2364)
# Chain of RecQ-like DNA helicase BLM (Homo sapiens) (P54132 whole entry, looked up): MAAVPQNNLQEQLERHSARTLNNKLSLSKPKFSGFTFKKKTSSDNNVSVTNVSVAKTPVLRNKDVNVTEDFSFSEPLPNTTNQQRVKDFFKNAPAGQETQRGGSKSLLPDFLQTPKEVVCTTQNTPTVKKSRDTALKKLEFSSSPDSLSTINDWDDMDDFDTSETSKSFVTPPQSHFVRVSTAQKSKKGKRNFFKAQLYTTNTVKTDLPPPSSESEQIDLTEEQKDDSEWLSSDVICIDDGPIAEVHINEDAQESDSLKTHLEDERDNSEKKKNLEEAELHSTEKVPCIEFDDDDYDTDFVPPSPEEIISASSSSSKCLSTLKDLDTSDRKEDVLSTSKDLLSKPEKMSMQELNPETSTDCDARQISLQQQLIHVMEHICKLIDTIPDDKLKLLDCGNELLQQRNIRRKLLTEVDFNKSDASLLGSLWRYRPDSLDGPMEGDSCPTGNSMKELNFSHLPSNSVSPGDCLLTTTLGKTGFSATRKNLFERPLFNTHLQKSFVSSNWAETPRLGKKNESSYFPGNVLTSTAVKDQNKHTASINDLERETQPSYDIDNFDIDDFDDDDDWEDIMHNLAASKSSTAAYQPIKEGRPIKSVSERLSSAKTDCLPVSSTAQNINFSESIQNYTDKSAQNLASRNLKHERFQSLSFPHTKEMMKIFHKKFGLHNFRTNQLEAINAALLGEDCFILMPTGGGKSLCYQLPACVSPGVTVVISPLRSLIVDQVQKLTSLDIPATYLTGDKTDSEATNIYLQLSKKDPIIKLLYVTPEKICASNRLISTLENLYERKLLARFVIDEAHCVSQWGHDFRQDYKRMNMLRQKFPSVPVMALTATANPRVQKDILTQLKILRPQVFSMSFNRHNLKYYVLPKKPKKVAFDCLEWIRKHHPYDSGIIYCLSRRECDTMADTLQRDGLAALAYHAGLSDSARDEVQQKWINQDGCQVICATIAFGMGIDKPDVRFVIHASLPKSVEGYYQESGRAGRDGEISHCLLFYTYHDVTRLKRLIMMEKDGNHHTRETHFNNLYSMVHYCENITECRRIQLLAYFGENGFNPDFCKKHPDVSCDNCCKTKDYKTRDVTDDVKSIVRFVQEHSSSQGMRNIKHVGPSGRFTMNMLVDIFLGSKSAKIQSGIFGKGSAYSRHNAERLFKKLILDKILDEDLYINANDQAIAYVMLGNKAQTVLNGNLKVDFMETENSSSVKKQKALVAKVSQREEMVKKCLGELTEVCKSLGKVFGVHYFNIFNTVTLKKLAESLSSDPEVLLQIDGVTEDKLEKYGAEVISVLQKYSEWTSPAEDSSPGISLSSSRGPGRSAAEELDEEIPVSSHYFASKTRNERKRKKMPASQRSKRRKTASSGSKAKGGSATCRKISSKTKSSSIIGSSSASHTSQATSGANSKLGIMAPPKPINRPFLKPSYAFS
# Procedure, shortened: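 50 nM BLM preincubated 15 min at room temperature with compound in pH 8.0 Tris buffer containing 2.5 ug/ml poly(dI-dC); started with 200 nM TAMRA/BHQ-2 forked duplex and 2 mM ATP (final). Unwinding read as TAMRA fluorescence increase, two reads 2 h apart.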
# [8] = biological target: Endonuclease 4 (Escherichia coli (strain K12)) (UniProt P0A6C1); assay: Counterscreen for APE1 Inhibitors: qHTS Assay for Inhibitors of Endonuclease IV (AID 2565)
# Excerpt: Assay Provider: David M. Wilson, III, National Institute on Aging, NIH
# Screening Center PI: Austin, C.P.
# Screening Center: NIH Chemical Genomics Center [NCGC]
# Escherichia coli endonuclease IV (Endo IV) is the key member of the AP endonuclease superfamily that catalyzes the cleavage of damaged DNA backbone immediately 5' of an AP site. E. coli EndoIV has the same functional activities as human APE1 but has no sequence or structural homology to the human protein. Herein, we utilize E. coli EndoIV to counter screen compound libraries as part of a high-throughput campaign for APE1 inhibitor identification. […]
# Inhibition of APE1 activity was screened by utilizing double-stranded short substrate containing tetrahydrofuran (THF) abasic site labeled with rhodamine-type fluorophore (TAMRA) at the 5'-end and with non-fluorescent Black Hole Quencher-2 (BHQ-2) at the opposing 3'-end. An increase in the fluorescence intensity due to incision of the abasic site by APE1 was used to measure the enzyme activity. […]
# Three uL of enzyme were dispensed to 1536-well Greiner black solid bottom plates. […] The plates were immediately transferred into ViewLux High-throughput CCD imager (Perkin-Elmer) in order to measure the reaction progress in kinetic mode (three reads every 60 seconds) using 525 nm excitation and 598 nm emission fluorescence protocol. […]
# [9] = biological target: DNA repair nuclease/redox regulator APEX1 (Homo sapiens) (UniProt P27695); assay: Confirmation qHTS Assay for Inhibitors of the Human Apurinic/apyrimidinic Endonuclease 1 (APE1) (AID 2572); conditions: purified APE1, fluorogenic abasic-site DNA cleavage; note: potency is the fitted concentration of half-maximal effect; nearly all actives have a fitted effect of over 30% in size
# Chain of DNA repair nuclease/redox regulator APEX1 (Homo sapiens) (P27695 whole entry, looked up): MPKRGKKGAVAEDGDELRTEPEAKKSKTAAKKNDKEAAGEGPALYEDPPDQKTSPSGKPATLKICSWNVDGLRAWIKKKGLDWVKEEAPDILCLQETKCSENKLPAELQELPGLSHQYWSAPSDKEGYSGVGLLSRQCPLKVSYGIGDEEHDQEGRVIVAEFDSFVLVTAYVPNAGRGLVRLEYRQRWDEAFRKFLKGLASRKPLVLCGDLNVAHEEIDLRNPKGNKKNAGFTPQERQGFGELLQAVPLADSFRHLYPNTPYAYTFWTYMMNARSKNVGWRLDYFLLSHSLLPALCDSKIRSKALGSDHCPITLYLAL
# Procedure, shortened: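 Enzyme preincubated 15 min at room temperature with compound; reaction started with 50 nM final double-stranded THF abasic-site substrate (5'-TAMRA, 3'-BHQ-2). Fluorescence read kinetically (525/598 nm); third-minus-first read difference gives reaction progress.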
# [10] = biological target: DNA repair nuclease/redox regulator APEX1 (Homo sapiens) (UniProt P27695); assay: qHTS FP-Based Assay for Inhibitors of the Human Apurinic/apyrimidinic Endonuclease 1 (APE1) (AID 2573)
structure (smiles),measurement,setting,value
CC[N+](C)(C)Cc1ccccc1Br,outcome,[1],inactive
same,Potency,[2],14.1 µM (active)
same,outcome,[3],inactive
same,Potency,[4],11.2 µM (active)
same,outcome,[5],inactive
same,outcome,[6],inactive
same,outcome,[7],inactive
CN1Cc2c(N)cccc2C(c2ccccc2)C1 (stereo not drawn),outcome,[5],inactive
same,outcome,[6],inactive
same,outcome,[7],inactive
Oc1cc(O)c2c(c1)OC(c1ccc(O)c(O)c1)C(O)C2 (stereo not drawn),outcome,[8],inactive
same,Potency,[9],2.51 µM (active)
same,outcome,[10],inactive
